Screening data (PubChem BioAssay)
Sampled rows, rich in hits. Any-hit rate of the full collection: about 1.7%.
MazF activator – activators of E. coli MazEF toxin-antitoxin RNase. P0AE70. FAM/BHQ RNA-DNA oligo cleavage fluorescence, 5 h. activation, % at 20 µM. 350,000 compounds, 0.32% hits. AID 504720; in the data active = activation above about 50%
Target sequence (P0AE70 whole entry, looked up): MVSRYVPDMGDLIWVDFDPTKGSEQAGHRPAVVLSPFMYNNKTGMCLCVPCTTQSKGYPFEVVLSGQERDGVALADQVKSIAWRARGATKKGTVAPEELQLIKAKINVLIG
BH1578 lux ind – induces V. cholerae light production without autoinducers; 350,000 compounds, 0.16% hits; activation, % at 18.7 µM; V. cholerae BH1578 lux reporter, luminescence, 6 h; in the data active = activation mostly above about 9.7%, no sharp cut-off
VHR inh abs – inhibitors of human VHR1 phosphatase (DUSP3); recombinant VHR phosphatase, pNPP absorbance; inhibition, % at 13.3 µM; 290,000 compounds, 0.52% hits; AID 1654; in the data active = inhibition above about 50%
Target sequence (P51452 whole entry, looked up): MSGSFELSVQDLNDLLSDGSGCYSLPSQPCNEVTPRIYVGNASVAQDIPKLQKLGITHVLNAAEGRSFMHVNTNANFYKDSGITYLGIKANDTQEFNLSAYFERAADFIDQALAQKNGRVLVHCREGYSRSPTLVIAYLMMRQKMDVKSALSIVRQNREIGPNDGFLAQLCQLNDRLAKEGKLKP
BJeLR viability – BJeLR cell viability loss; BJeLR (HRASV12) viability, CellTiter-Glo ATP luminescence, 48 h; inhibition, % (no concentration beside the values); 300,000 compounds, 0.17% hits; AID 1554; in the data active = inhibition above about 50%
PfHsp40 rescue – rescue of PfHsp40-mediated yeast toxicity. 340,000 compounds, 0.68% hits. AID 504582. growth rescue, % at 12.5 µM. S. cerevisiae expressing PfHsp40, growth rescue, ATP luminescence; in the data active = growth rescue above about 28%, passing the limit was not always enough;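 note: yeast W303a lacking pdr1 and pdr3 grown in galactose medium; growth measured after three days at 30 °C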
SARS 3CLpro inh – SARS-CoV 3CLpro protease inhibition | inhibition, % at 6 µM | P0C6X7 | AID 1706 | recombinant SARS-CoV 3CLpro, quenched FRET peptide cleavage | 290,000 compounds, 0.14% hits; in the data active = inhibition above about 12%
Numbers without * were called inactive; i = inactive; · = no result given; + = active, no number.

SMILES	MazF activator	BH1578 lux ind	VHR inh abs	BJeLR viability	PfHsp40 rescue	SARS 3CLpro inh
FC(F)(F)c1cccc(NC(=S)NCc2ccccn2)c1	2	-1	2	7	0	-5
C/C(=N\NC(=S)NCCc1ccccc1)c1cccs1	-16	0	-4	4	96*	0
O=C(COc1ccccc1)N1c2ccccc2Sc2ccccc21	-14	0	0	-3	2	0
CCc1ccc(NC(=O)CSc2nncn2-c2cccnc2)cc1	6	0	56*	-8	0	3
CCCNC(=O)c1nnsc1S(=O)(=O)c1ccc(Cl)cc1	3	0	3	·	120*	4
CCCc1cc2c(=O)c(-c3nc4ccccc4s3)c(COCC(=O)O)oc2cc1O	60*	0	-3	·	-1	1
COc1ccc(CN(C)C(=O)CNC(=O)c2sc3ccccc3c2Cl)c(OC)c1	-9	0	·	·	·	·
O=c1c([N+](=O)[O-])cccn1Cc1ccccc1Cl	4	0	29	-1	0	0
O=C(Nc1ccc(Cl)cc1)C1CCCC1	6	0	19	0	1	-5
Cc1ccc(S(=O)(=O)/C(C#N)=C/c2c(Oc3ccc(Cl)cc3)nc3c(C)cccn3c2=O)cc1	·	·	-5	-19	·	-6
CCCNC(=O)CC(NS(=O)(=O)c1ccc(Cl)cc1)c1ccco1 (configuration not stated)	4	-1	19	5	124*	-1
COc1ccc(-c2[nH]ncc2N=Nc2cc(C)cc(C)c2)cc1	4	0	35	-1	0	5
O=C(O)c1ccc(C=NNC(=O)c2cccc3ccccc23)cc1	5	2	·	·	-1	·
Clc1ccccc1CN(Cc1ccco1)Cc1nnnn1C1CCCC1	-6	i	3	-1	331*	2
COc1ccc2nc(SCC(=O)Nc3ccc(S(=O)(=O)N4CCCC4)cc3)c(C#N)cc2c1	10	0	-1	16	2	2
Nc1c(C(=O)Nc2ccc(Cl)c(C(=O)O)c2)sc2nc3c(cc12)CCCC3	0	i	2	1	0	5
COc1ccc(CN(CC(O)COCc2ccccc2)S(=O)(=O)c2ccccc2Br)cc1OC (configuration not stated)	1	i	·	·	0	·
Cc1cccc(NC(=O)c2ccc(OCc3c(C)noc3C)cc2)c1	5	i	·	·	4	·
COc1ccc(OCC(=O)Nc2ccc(N3CCN(C(=O)c4ccccc4)CC3)c(Cl)c2)cc1	-7	i	20	-2	39*	8
Cc1ccc(NS(=O)(=O)c2c(C)[nH]c(C)c2C(=O)N2CCCCC2)c(Cl)c1	7	-5	22	13	-1	1
Cc1cccc(NC(=S)NCCc2c[nH]c3ccccc23)c1	1	0	-2	-9	3	1
O=C1CN(C(=O)c2ccc3nc(Cc4cccc(Cl)c4)oc3c2)CCN1	6	0	6	-9	1	-5
CC1CC(=O)C2=C(C1)OC(N)=C(C#N)C2c1coc2ccccc2c1=O (configuration not stated)	85*	-1	-16	-4	0	3
C=Cn1c(C(=O)O)ccc1-c1ccc(CC)cc1	-8	-1	13	3	8	5
O=C(NCCCN1CCCC1)c1ccc2c(c1)N(Cc1ccccc1F)C(=O)c1ccccc1S2(=O)=O	20	0	51*	0	-1	-1
SMILES	MazF activator	BH1578 lux ind	VHR inh abs	BJeLR viability	PfHsp40 rescue	SARS 3CLpro inh
Cc1ccc(C(O)c2ncc(-c3cccc(C(F)(F)F)c3)[nH]2)cc1 (configuration not stated)	·	-1	·	·	·	·
COc1ccc(C(=O)Nc2ccccc2C(=O)NCCN2CCOCC2)cc1OC	3	i	4	1	0	-1
O=C(CN1CCN(c2ccccn2)CC1)Nc1ccccc1F	6	1	57*	9	0	-4
O=C(NCc1cccnc1)c1sc2cc(Cl)ccc2c1Cl	0	0	50*	1	0	-7
Nc1nonc1C(=O)NCCN=Cc1cc(Cc2ccccc2)cc(Br)c1O	-37	i	29	1	702*	1
COc1ccc(Cl)cc1N=Cc1c(O)c2ccccc2oc1=O	-2	i	17	-6	0	3
c1ccc(Nc2cccc(Nc3ccccc3)c2)cc1	-8	0	-19	-13	69*	0
CC(C)=CC(=O)Nc1nnc(-c2cccnc2)s1	-2	i	53*	4	-1	-1
COCCn1c(SCC(=O)Nc2ccc(OC)cc2OC)nc2ccccc2c1=O	4	i	51*	9	-1	-2
Cc1c(C(=O)Nc2ccc3c(c2)OCO3)sc2nc(-c3ccccc3)cn12	66*	-1	2	1	0	1
CCOC(=O)CNC(=O)c1cc(-c2ccccn2)nc2c(C)c(Cl)ccc12	-9	i	53*	-10	5	2
Cc1cc(C)c(C(=O)N2CCCC(Nc3ccc(C)c(C)c3)C2)o1 (configuration not stated)	1	i	53*	0	1	-2
Cc1ccc(CNC(=O)c2ccc(CNS(=O)(=O)c3ccc4c(c3)C(C)(C)C(=O)N4C)cc2)o1	102*	0	-2	5	5	-8
O=C(NC1CC1)C1=C[C@@H](c2coc3ccccc3c2=O)C[C@@H](OCCCCO)O1	6	-2	11	1	0	·
O=C(c1ccccc1)c1ccc(OCC(O)CNCc2cccc(Cl)c2)cc1 (configuration not stated)	1	-10	28	-1	1	2
Cc1cc(C(=O)CCC(=O)NCC2COc3ccccc3O2)c(C)s1 (configuration not stated)	-8	-2	·	0	1	·
O=C(N/N=C/c1ccc(O)cc1)c1csc2ccccc12	1	18*	16	-4	0	6
C/C(CC(=O)NCc1ccco1)=N\NC(=O)Cc1ccc(-c2ccccc2)cc1	79*	0	28	2	-1	0
Cc1ccc(C)c(NS(=O)(=O)c2ccc(-c3cnc(C4CC4)o3)cc2)c1	9	2	39	52*	1	2
O=C1NC(=S)S/C1=C/c1ccc(OC(=O)c2ccco2)cc1	74*	0	-22	7	0	5
COCCCNC(=O)Cn1ccc(N)nc1=O	-8	i	·	·	-2	·
Cc1cc(C)n(CC(=O)NNC(=O)c2ccc(OC(F)(F)F)cc2)n1	14	i	·	·	-1	·
CC(Oc1ccc(Cl)cc1Cl)c1nc(-c2ccc(NC(=O)c3cccnc3)cc2)no1 (configuration not stated)	-10	i	13	72*	-1	-2
